Data on ten compounds can be found in PubChem BioAssay (NCATS).

Values joined by “and” are separate entries in the source; they are usually repeats but may differ in a detail not shown here. Identical values can stand only once. Records with an inconclusive call do not appear. Active and inactive are the calls of the source. Unless noted, calls come from the whole dose curve; as a rule, active = well fitted curve in the direction sought with a large enough effect; inconclusive = small, poorly fitted or top-dose-only effect, or another doubt; inactive = no such curve, though single readings can be large; an effect the other way counts as inactive or inconclusive.

Assay [1] is described as follows: Primary qHTS for small molecule stabilizers of the endoplasmic reticulum resident proteome: Secreted ER Calcium Modulated Protein (SERCaMP) assay (AID 1508630). Note: % is set by controls: 0 for no effect and ±100 for the full control effect. Put shortly: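 The SH-SY5Y reporter protocol was run at 3 concentrations up to 38.3 uM (primary) or 11 concentrations (follow-up): 16 h compound, 100 nM thapsigargin for 4 h, then extracellular luciferase luminescence.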

Assay [2] concerns the target Glucocorticoid receptor (Homo sapiens) (UniProt P04150). In words: GR-GFP Redistribution (AID 450;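 active = compounds whose dose series gives a full or clear partial fitted curve of increased nuclear translocation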; note: potency is the fitted concentration of half-maximal effect). The conditions noted are these: U2OS GR-GFP nuclear translocation, laser cytometry, 2 h.
The target in assay [3] is Mitogen-activated protein kinase 10 (Mus musculus) (UniProt Q61831). The experiment in a line: JNK3 AlphaScreen Assay (AID 530; active = well fitted curve in either direction with a large enough effect, not every such curve was filed as active;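 note: kinase came from lysate of stimulated human HepG2 cells; signal reports phosphorylation of biotinylated GST-cJun 1-79 at Ser73 with 10 µM ATP; % is set by controls: 0 for no effect and ±100 for the full control effect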). Put shortly:
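qHTS titrations with 15 min compound pre-incubation before adding ATP (10 uM final). Read-out: AlphaScreen of Ser73-phosphorylated biotin-GST-cJun using HepG2 lysate JNK3 activated by IL-1β and TNFα.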

The nature of assay [4]: qHTS Assay for Lipid Storage Modulators (AID 1519; calls by dose curve; for activity change, negative = inhibition: % is set by controls: 0 for no effect and ±100 for the full control effect). Conditions: Drosophila S3 cells, BODIPY lipid droplet/cell ratio, laser cytometry, cells loaded with oleic acid; for activity change, negative = inhibition: at 57.5 µM (top of the series). In a few lines: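 Cells seeded at 5,000 per well were treated with compounds over a concentration series and loaded with oleic acid (400 uM, as added). Lipid droplet fluorescence (488 nm excitation, 500-530 nm channel) was read by laser-scanning cytometry and normalized to 20 uM Triacsin C.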
(Quantitative high-throughput screening tests each substance at several concentrations.)

Assay [5] deals with Zika virus NS2B-NS3 protease (linked construct). The experiment in a line: Primary screen NINDS Rhodamine qHTS for Zika virus inhibitors (AID 1347160). Note: nearly all actives have a fitted effect of over 55% in size. Note: potency is the fitted concentration of half-maximal effect. Put shortly: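 Aprotinin served as in-plate control. Conditions: 25 nM linked NS2B-NS3, pH 8.0 Tris buffer, titrated compounds, 15 min preincubation and 15 min reaction with 1.5 microM Rhod110 substrate at room temperature.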

Assay [6] in a line: OV-KATE Cancer Cell Toxicity qHTS against the NCATS CANVASS Library (AID 1347345). Note: % is set by controls: 0 for no effect and ±100 for the full control effect. In a few lines: (§1)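 Viability was assessed by adding CellTiter-Glo reagent to treated cultures and reading luminescence after 15min at room temperature. Treatment lasted 72 h at 37 degrees C/5% CO2, using an 11-point series on 1000 cells/well.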
A short description of assay [7]: HPAF-II Cancer Cell Toxicity qHTS against the NCATS CANVASS Library (AID 1347346). Note: nearly all actives have a fitted effect of over 55% in size. Note: potency is the fitted concentration of half-maximal effect. Put shortly:
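First, HPAF-II cells are plated (1000 cells/well) and held 4 h at 37 degrees C. Next, compounds are pin-transferred as an 11-point series. After 72 h, CellTiter-Glo is added and luminescence measured.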

Assay [8] is described as follows: OV-SAHO Cancer Cell Toxicity qHTS against the NCATS CANVASS Library (AID 1347348). Note: % is set by controls: 0 for no effect and ±100 for the full control effect; nearly all actives have a fitted effect of over 55% in size. Put shortly: as §1
Assay [9] can be described thus: HEK293 24hr Apoptosis Induction qHTS against the NCATS CANVASS Library (AID 1347359). Note: 0% is about no effect. Put shortly:
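Caspase-3/7 activation measured as luminescence from the DEVD-based Caspase-Glo reagent, 15 min at room temperature, following 24-hour compound treatment of HEK293 cells.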

Assay [10] is described as follows: HEK293 12hr Apoptosis Induction qHTS against the NCATS CANVASS Library (AID 1347361). Note: 0% is about no effect. Put shortly:
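Read-out: Caspase-Glo 3/7 luminescence (DEVD substrate), 15 min RT. Preceded by 12 h compound exposure of HEK293, 500 cells/well, 11-pt qHTS titration; doxorubicin titration as control.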

Assay [11] deals with NAD(P)H diaphorase (Clostridium kluyveri). In words: Diaphorse counterscreen qHTS: Assay Interference Panel against the NCATS CANVASS Library (AID 1347362). Note: 0% is about no effect. Put shortly: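 Counterscreen for coupling-enzyme interference: resorufin fluorescence from resazurin/NADH turnover, read after 5 min at room temperature. Compounds were tested over an 11-point series after 15 min dark preincubation with diaphorase in PBS-Tween.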

For assay [12], the target named is Luciferin 4-monooxygenase (Photinus pyralis) (UniProt P08659). The experiment in a line: Firefly luciferase counterscreen qHTS: Assay Interference Panel against the NCATS CANVASS Library (AID 1347363). Note: 0% is about no effect. Put shortly:
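Luminescence inhibition readout: compounds (11-point qHTS) sat 15 min at room temperature with substrate mix (0.013 mM luciferin and ATP), then firefly luciferase was added and signal read 5 min later.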
For orientation: A counterscreen serves to expose hits that act by an unwanted route or on another target.

In assay [13] the target is Nuclear receptor subfamily 1 group I member 3 (Homo sapiens) (UniProt Q14994). In words: qHTS for Constitutive Androstane Receptor (CAR) Agonist screened against the NCATS CANVASS Library (AID 1347373).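 Note: every well also contained 1.5 µM PK11195 alongside the test compound; 0% is about no effect.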 In a few lines:
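Cells were plated and allowed to attach for 4hr, then dosed with compound in an 11-point series alongside 1.5uM PK11195. After 24hr at 37C, viability was measured fluorometrically and CAR-driven CYP2B6 reporter luminescence was recorded.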

Assay [14] can be described thus: 10-beta competent E. coli microbial cell viability qHTS against the NCATS CANVASS Library (AID 1347376). Note: 0% is about no effect. Put shortly: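 Bacterial suspension diluted to 0.2 OD was dosed with compounds, 11-point series, then held overnight at 37C. BacTiter-Glo reagent was added, and after 20 min at room temperature ATP-dependent luminescence was measured.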
The nature of assay [15]: qHTS for H2AX Agonists against the NCATS CANVASS Library (AID 1347378). Note: 0% is about no effect. In a few lines: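 CHO-K1 cells were plated overnight at 37C, then exposed to compounds (concentration series, 0.76% DMSO final) for 3 hr at 37C. Lysates received Eu-cryptate anti-pH2AX (S139) and d2 anti-H2AX antibodies; after 24 hr at room temperature, TR-FRET 665/620 nm ratio was read.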
Assay [16] can be described thus: Inflammasome Signaling qHTS Counterscreen: IL-1-beta AlphaLISA counterscreen against the NCATS CANVASS Library (AID 1347381).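 Note: cell-free check with purified IL-1β in medium and no THP-1 cells; 0% is about no effect.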 In a few lines: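 Purified IL-1-beta (4 pg/well) + compound, 11-pt conc. series; acceptor beads 6 ug/mL + biotin-Ab 0.6 nM final, 1 h RT; SA-donor 24 ug/ml final, 30 min dark RT; read ex 680/em 615.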
The target in assay [17] is Glucocorticoid receptor (Homo sapiens) (UniProt P04150). In words: GR-EFC Redistribution (AID 451; calls by dose curve; note: potency is the fitted concentration of half-maximal effect). Conditions: CHO-K1 GR-EFC translocation, beta-gal luminescence, 2 h. Put shortly: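 Translocation of GR-ED fusion to nuclear EA restores b-gal, read by luminescence after 1 h room-temperature detection. Engineered CHO-K1 biosensor cells, 1,000/well, exposed 2 h at 37 C to titrations up to 46 uM final.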

Assay [18] concerns the target 3',5'-cyclic-AMP phosphodiesterase 4B (Homo sapiens) (UniProt Q07343). In words: qHTS Assay for Inhibitors of PDE-IV (AID 607; active = well fitted activation curve with a large enough effect in the main read-out, with a control signal flat, not every such curve was filed as active; note: % of control where 0% means no effect). Put shortly: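 ACTOne HEK293 cells carry a modified cAMP-gated CNG channel and express endogenous PDE4; plated 1000 cells/well, compounds up to 22.9 uM final. Membrane-potential dye fluorescence (ex 535/em 590) was read; parental cells received 10 uM forskolin + 100 uM RO 20-1724.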

Assay [19] addresses DNA dC->dU-editing enzyme APOBEC-3G (Homo sapiens) (UniProt Q9HC16). In words: qHTS for inhibitors of Vif-A3G interactions: Validation (AID 588379). Note: 0% is about no effect. In a few lines:
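Yellow fluorescence (Ex 488, Em 500-530) of Vif-coexpressing HeLa A3G-eYFP cells, scanned by Acumen cytometer, reports blocked A3G degradation. Cells plated at 700/well overnight at 37 deg C before compound addition, then a further overnight compound incubation at 37 deg C.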

Setting [20] is: measured here: cell count channel max response.
[21] abbreviates: measured here: lipid channel max response.

Sequence of 3',5'-cyclic-AMP phosphodiesterase 4B (Homo sapiens) (Q07343 whole entry, looked up): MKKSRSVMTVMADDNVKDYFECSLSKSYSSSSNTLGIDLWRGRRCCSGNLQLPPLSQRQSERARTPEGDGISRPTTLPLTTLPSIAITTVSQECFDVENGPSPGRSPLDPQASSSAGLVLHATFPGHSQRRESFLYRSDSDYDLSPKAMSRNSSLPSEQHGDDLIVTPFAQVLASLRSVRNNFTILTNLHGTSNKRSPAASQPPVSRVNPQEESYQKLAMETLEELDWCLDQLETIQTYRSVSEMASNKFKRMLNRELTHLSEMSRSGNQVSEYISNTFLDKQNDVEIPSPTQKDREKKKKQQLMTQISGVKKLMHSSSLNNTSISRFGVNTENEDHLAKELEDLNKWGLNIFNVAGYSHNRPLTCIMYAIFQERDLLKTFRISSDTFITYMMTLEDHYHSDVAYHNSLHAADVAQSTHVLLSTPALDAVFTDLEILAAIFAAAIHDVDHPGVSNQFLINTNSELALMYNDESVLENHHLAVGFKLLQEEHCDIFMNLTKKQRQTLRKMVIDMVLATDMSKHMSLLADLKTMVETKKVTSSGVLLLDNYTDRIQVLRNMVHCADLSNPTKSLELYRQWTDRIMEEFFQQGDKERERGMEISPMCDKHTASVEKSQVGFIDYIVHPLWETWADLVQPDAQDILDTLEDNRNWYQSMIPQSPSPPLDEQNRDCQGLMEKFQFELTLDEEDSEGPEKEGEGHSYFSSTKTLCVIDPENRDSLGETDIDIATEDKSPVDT
Sequence of Luciferin 4-monooxygenase (Photinus pyralis) (P08659 whole entry, looked up): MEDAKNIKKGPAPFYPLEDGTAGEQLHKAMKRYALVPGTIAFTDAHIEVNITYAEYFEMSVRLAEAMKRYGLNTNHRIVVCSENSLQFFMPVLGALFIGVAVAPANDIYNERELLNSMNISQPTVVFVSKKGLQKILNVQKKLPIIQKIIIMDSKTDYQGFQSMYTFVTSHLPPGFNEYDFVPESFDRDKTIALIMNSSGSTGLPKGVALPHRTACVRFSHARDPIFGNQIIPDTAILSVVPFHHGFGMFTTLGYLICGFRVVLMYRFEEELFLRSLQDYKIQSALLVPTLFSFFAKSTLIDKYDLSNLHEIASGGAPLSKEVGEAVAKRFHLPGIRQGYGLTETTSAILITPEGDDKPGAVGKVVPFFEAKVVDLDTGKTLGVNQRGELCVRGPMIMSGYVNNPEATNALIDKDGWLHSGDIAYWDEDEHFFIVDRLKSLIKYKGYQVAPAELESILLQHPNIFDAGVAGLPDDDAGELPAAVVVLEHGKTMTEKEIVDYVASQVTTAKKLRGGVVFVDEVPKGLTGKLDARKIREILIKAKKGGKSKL
Sequence of Nuclear receptor subfamily 1 group I member 3 (Homo sapiens) (Q14994 whole entry, looked up): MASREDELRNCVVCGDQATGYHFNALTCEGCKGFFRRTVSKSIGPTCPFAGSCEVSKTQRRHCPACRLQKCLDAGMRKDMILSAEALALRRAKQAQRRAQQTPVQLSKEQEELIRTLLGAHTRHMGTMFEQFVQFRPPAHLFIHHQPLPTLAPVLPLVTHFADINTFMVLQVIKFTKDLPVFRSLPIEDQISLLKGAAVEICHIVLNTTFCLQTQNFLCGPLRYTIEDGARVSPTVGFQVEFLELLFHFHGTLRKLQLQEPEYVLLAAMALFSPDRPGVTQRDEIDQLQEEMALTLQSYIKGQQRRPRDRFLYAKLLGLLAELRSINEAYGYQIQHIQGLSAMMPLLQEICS
Sequence of Glucocorticoid receptor (Homo sapiens) (P04150 whole entry, looked up, the tested form may be a part): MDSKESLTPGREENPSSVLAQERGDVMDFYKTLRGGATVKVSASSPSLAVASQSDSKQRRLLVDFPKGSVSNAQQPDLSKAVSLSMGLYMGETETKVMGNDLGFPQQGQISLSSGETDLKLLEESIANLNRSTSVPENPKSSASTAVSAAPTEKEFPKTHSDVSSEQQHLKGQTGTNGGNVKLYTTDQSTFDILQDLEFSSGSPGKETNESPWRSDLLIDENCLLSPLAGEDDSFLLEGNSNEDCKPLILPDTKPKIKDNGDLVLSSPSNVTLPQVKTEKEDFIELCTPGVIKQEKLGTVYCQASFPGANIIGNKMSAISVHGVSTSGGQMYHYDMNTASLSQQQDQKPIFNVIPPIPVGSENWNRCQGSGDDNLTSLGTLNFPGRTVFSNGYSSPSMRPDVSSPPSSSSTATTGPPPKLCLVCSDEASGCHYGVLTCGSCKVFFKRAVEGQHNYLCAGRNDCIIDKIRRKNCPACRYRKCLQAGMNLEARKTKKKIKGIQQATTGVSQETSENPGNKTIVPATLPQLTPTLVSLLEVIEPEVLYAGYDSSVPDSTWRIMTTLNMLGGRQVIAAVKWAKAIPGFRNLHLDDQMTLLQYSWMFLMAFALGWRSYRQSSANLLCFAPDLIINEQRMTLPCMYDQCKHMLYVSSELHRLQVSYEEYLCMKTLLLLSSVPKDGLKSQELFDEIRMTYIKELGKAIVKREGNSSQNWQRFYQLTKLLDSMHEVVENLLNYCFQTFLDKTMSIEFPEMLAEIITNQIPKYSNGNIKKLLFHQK
Sequence of DNA dC->dU-editing enzyme APOBEC-3G (Homo sapiens) (Q9HC16 whole entry, looked up): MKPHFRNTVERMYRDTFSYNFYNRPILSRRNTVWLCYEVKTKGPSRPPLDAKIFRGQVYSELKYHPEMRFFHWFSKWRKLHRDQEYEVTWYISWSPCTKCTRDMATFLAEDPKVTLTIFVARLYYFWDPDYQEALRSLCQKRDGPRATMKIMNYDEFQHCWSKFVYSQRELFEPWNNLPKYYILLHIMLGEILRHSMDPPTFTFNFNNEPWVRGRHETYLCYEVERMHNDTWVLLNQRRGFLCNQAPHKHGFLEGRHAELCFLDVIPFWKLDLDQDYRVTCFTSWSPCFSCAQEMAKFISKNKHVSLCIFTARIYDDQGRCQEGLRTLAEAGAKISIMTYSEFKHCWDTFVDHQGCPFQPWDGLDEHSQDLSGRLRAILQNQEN

On to `CC(C)[C@]1(O)[C@@H](OC(=O)c2ccc[nH]2)[C@@]2(O)[C@@]3(C)C[C@]4(O)O[C@@]5([C@H](O)[C@@H](C)CC[C@]35O)[C@@]2(O)C41C`, for which the Potency result in assay [1] was “inactive”.

With `O=C(O)Cc1cccnc1C(=O)O`, the Potency in [2] is > 46 µM (inactive). The outcome in assay [3] was inactive. Moreover, the activity change, negative = inhibition in assay [4] was 3.53% (inactive). The max response in [4] (setting [20]) is -8.51%; in assay [4] (setting [21]) it was -2.88%. The Potency result in assay [1] is “inactive”.

Turning to `CCN1C[C@]2(C)CC[C@@H](O)[C@]34C1[C@H](C[C@H]23)C12CCC(CC14)[C@](O)(CO)[C@H]2O` (stereo partly specified), the Potency result in [5], in assay [6], in assay [7], in assay [8], in assay [9] and in assay [10] was “inactive” each time. In addition, the Potency entry in assay [15] is “inactive”. Besides, the outcome in assay [11], in [12], in assay [13], in assay [14] and in [16] was inactive.

In the case of `CP(=O)(O)CCCN`, the Potency in [2] and in assay [17] was > 46 µM (inactive) in each case. The compound was called inactive in [3]. Also, the Potency result in assay [18], in assay [19] and in assay [1] was “inactive” each time. Also, the activity change, negative = inhibition in [4] was -0.195% (inactive). The max response was found to be 3.46% in assay [4] (setting [20]) and 4.47% in assay [4] (setting [21]).

For `CN1C(=O)CCS(=O)(=O)[C@H]1c1ccc(Cl)cc1`, the Potency in [2] and in assay [17] was > 46 µM (inactive) in each case. In assay [3], the call was inactive. Besides, the Potency entry in [18] and in assay [1] was “inactive” each time. In addition, the activity change, negative = inhibition in assay [4] was -2.49% (inactive). Further, the max response in assay [4] (setting [20]) is -1.62%; in assay [4] (setting [21]), 2.79%.

`N[C@@H](CCP(=O)(O)O)C(=O)O`: the Potency in assay [2] was > 46 µM (inactive); in [17], > 46 µM (inactive) and > 9.22 µM (inactive). Moreover, the call in assay [3] was inactive. Further, the Potency entry in assay [18], in assay [19] and in [1] was “inactive” each time. The activity change, negative = inhibition in assay [4] is -1.66% (inactive). Besides, the max response was -5.2% in [4] (setting [20]) and -9.13% in assay [4] (setting [21]).

As for `Clc1ccc(C2CC3CCC2N3)cn1` (stereo unspecified), the Potency entry in assay [1] is “inactive”.

Regarding `CNCCc1ccccc1`, the Potency entry in [5], in assay [6], in [7], in assay [8], in assay [9] and in assay [10] was “inactive” each time. Moreover, the Potency result in assay [15] was “inactive”. Further, the call in assay [11], in assay [12], in [13], in assay [14] and in [16] was inactive.

For the compound `COC(=O)C1=C2Nc3ccccc3[C@@]23CCN2CC(C(C)=O)C1C[C@H]23` (stereo partly specified), the Potency was 55.3 µM (active) in assay [5] and 9.43 µM (active) in [7]. The Potency entry in assay [6], in assay [8], in assay [9], in assay [10] and in assay [15] was “inactive” throughout. Also, the compound was classed as inactive in assay [11], in assay [12], in [13], in [14] and in [16].

As for `CCCCCCCCCCCCCCCC(=O)OC[C@H](COP(=O)([O-])OCC[N+](C)(C)C)OC(C)=O`, the activity change, negative = inhibition in assay [1] was -14.9% [at 3.88 µM] (inactive).
